Values joined by “and” are separate entries in the source; they are usually repeats but may differ in a detail not shown here. Equal values may be shown once. Active and inactive are the calls of the source. Unless noted, the call rests on the fitted dose curve; in most records, active means well fitted curve in the direction sought with a large enough effect in the repeat runs; inconclusive means weak or mixed curves; inactive means no such curve, though single readings can be large; an effect the other way counts as inactive or inconclusive.
Columns and labels:
[1] = qHTS assay to identify small molecule antagonists of the thyroid receptor (TR) signaling pathway (AID 743065); further: potency means the concentration at half of the fitted maximal effect; nearly all actives have a fitted effect of over 55% in size
Outline: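 GH3.TRE-Luc rat pituitary cells (two TREs driving luciferase) were dosed with compound, then stimulated with 1 nM T3 (final) for 23.5 h at 37 C. ONE-Glo luminescence was the read-out, with CellTiter-Fluor fluorescence as the cytotoxicity counter-screen.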

[2] = qHTS assay to identify small molecule antagonists of the estrogen receptor alpha (ER-alpha) signaling pathway - cell viability counter screen (AID 743074; calls by dose curve;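 further: HEK293 cells carrying ER-alpha-UAS-bla reporter stimulated with 17beta-estradiol; nearly all actives have a fitted effect of over 45% in size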; further: potency means the concentration at half of the fitted maximal effect)
[3] = target: Estrogen receptor (Homo sapiens) (UniProt P03372); assay: qHTS assay to identify small molecule agonists of the estrogen receptor alpha (ER-alpha) signaling pathway (AID 743075; calls by dose curve;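 further: HEK293 GripTite cells with ER-alpha and UAS-driven beta-lactamase reporter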; further: potency means the concentration at half of the fitted maximal effect); details: HEK293 ER-alpha-UAS-bla, beta-lactamase FRET ratio, 18 h; activation: at 70.1 µM (top of the series)
Chain of Estrogen receptor (Homo sapiens) (P03372 whole entry, looked up): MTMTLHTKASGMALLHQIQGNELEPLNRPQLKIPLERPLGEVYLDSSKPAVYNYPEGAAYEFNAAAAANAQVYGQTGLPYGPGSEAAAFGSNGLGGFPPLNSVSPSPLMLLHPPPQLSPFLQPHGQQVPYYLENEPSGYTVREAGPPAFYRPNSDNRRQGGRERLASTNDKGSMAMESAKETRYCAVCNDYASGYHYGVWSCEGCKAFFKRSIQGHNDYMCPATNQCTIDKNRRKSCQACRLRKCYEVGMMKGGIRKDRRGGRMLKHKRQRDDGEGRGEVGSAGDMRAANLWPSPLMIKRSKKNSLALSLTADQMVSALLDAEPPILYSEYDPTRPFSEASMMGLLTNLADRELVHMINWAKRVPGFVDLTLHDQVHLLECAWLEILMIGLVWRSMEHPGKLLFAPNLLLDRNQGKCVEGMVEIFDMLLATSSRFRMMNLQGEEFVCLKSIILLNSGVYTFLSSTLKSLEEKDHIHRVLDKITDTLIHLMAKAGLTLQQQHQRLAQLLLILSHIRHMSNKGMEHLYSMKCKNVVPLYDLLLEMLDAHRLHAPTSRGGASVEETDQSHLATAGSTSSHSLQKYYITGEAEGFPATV

Aromatase (Homo sapiens) = Aromatase (Homo sapiens) (UniProt P11511); assay: qHTS assay to identify aromatase inhibitors (AID 743083); further: nearly all actives have a fitted effect of over 55% in size; further: potency means the concentration at half of the fitted maximal effect
Chain of Aromatase (Homo sapiens) (P11511 whole entry, looked up): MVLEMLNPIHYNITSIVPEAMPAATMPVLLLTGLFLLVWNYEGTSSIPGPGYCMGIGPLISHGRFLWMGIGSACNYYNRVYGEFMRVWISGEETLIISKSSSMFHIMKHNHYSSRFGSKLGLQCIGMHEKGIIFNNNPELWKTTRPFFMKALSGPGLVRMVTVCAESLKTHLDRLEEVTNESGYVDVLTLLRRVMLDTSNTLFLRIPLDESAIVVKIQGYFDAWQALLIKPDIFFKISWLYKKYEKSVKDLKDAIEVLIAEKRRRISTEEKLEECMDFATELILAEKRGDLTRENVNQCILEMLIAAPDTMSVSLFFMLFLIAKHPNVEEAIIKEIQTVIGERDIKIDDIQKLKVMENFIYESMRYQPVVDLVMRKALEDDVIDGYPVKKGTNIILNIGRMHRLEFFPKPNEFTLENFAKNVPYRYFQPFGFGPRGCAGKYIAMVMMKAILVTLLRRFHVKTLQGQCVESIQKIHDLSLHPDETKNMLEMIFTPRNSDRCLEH

[4] = qHTS assay to identify aromatase inhibitors - cell viability counter screen (AID 743084);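 further: cells stimulated with testosterone during compound exposure; nearly all actives have a fitted effect of over 55% in size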; further: potency means the concentration at half of the fitted maximal effect
[5] = target: Aryl hydrocarbon receptor (Homo sapiens) (UniProt P35869); assay: qHTS assay to identify small molecule that activate the aryl hydrocarbon receptor (AhR) signaling pathway (AID 743085); further: nearly all actives have a fitted effect of over 15% in size; further: potency means the concentration at half of the fitted maximal effect
Chain of Aryl hydrocarbon receptor (Homo sapiens) (P35869 whole entry, looked up): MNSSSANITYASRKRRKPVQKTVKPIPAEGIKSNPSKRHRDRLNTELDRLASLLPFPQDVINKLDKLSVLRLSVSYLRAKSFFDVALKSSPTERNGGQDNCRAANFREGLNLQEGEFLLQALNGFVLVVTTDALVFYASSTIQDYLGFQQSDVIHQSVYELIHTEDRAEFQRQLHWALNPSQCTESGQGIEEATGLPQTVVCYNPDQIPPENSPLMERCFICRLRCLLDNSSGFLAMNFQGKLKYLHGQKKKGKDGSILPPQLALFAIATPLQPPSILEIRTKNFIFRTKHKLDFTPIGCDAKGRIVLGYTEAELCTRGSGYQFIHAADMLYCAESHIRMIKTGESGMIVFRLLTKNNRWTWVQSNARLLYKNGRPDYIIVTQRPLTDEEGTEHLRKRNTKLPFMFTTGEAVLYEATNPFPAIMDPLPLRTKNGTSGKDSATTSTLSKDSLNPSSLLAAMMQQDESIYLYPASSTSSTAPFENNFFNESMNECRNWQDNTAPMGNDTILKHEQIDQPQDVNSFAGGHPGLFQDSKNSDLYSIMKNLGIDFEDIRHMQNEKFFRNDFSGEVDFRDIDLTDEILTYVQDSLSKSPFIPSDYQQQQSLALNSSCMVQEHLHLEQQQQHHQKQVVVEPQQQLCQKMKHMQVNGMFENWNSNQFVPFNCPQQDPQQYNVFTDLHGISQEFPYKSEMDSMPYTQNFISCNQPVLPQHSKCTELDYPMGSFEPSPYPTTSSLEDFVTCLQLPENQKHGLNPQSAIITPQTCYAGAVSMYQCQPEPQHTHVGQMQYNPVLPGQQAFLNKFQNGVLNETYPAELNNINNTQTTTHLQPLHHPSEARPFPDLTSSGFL
Outline: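 Measured in HG2L7.5c1 cells: CellTiter-Fluor signal (30 min incubation, 37C) for viability, then luciferase luminescence (30 min, room temperature). Compound contact time was 24 h at 37C, following a 5 h pre-incubation.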

[6] = qHTS assay to identify small molecule that activate the aryl hydrocarbon receptor (AhR) signaling pathway - cell viability counter screen (AID 743086); further: nearly all actives have a fitted effect of over 45% in size; further: potency means the concentration at half of the fitted maximal effect
Outline: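 HepG2-AhR-luc (HG2L7.5c1) cells, 4000/well, treated 24 h at 37 C with compound; viability measured as CellTiter-Fluor fluorescence after 30 min in the same wells as the luciferase read.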

[7] = qHTS assay to identify small molecule antagonists of the peroxisome proliferator-activated receptor gamma (PPARg) signaling pathway - cell viability counter screen (AID 743194); further: nearly all actives have a fitted effect of over 55% in size; further: potency means the concentration at half of the fitted maximal effect
Outline: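 Cytotoxicity counter screen in PPARg-bla HEK293H cells, same wells as reporter assay. Compounds plus 50 nM rosiglitazone (final) for 17 h at 37 C, then viability read by CellTiter-Glo luminescence.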

[8] = qHTS assay for small molecule agonists of the antioxidant response element (ARE) signaling pathway - cell viability counter screen (AID 743203; calls by dose curve; further: nearly all actives have a fitted effect of over 55% in size; further: potency means the concentration at half of the fitted maximal effect)
Outline: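 Viability counter screen: CellTiter-Glo luminescence, read after 30 min at room temperature, in ARE-bla HepG2 wells. Compound exposure lasted 16 h at 37C/5% CO2, following a 5 h pre-incubation of the cells after plating.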

[9] = qHTS assay for small molecule activators of the heat shock response signaling pathway - cell viability counter screen (AID 743209); further: nearly all actives have a fitted effect of over 50% in size; further: potency means the concentration at half of the fitted maximal effect
Outline: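 Cytotoxicity counter screen run in the same wells as the heat-shock bla reporter assay: HeLa HSE-bla cells, 5 h compound exposure at 37 C, viability read by CellTiter-Glo luminescence.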

[10] = test system: thyroid hormone receptor (rat, GH3 cells); assay: qHTS assay to identify small molecule agonists of the thyroid receptor (TR) signaling pathway (AID 743066; calls by dose curve; further: on the % scale 0 is the no-effect control and ±100 the full control effect)
[11] = target: Estrogen receptor (Homo sapiens) (UniProt P03372); assay: qHTS assay to identify small molecule agonists of the estrogen receptor alpha (ER-alpha) signaling pathway using the BG1 cell line (AID 743079); details: BG1Luc4E2 cells, ERE-luciferase agonist, 22 h; further: nearly all actives have a fitted effect of over 20% in size; further: potency means the concentration at half of the fitted maximal effect
[12] = qHTS assay for small molecule agonists of the antioxidant response element (ARE) signaling pathway (AID 743202; active means well fitted activation curve with a large enough effect in the signal ratio in the repeat runs, not every such curve was filed as active; inconclusive means weak or mixed curves, or effect the other way; inactive means no such curve, though single readings can be large or run the other way; the % refers to the signal ratio; further: potency means the concentration at half of the fitted maximal effect)
Outline: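 HepG2 ARE-bla reporter line, 2,000 cells/well; 5 h preincubation 37 C/5% CO2; compound (DMSO) 16 h 37 C; B/G FRET substrate 2 h RT; fluorescence intensity.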

[13] = qHTS assay to identify small molecule antagonists of the estrogen receptor alpha (ER-alpha) signaling pathway using the BG1 cell line (AID 743080; calls by dose curve;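 further: BG1 cells stimulated with 17beta-estradiol alongside compound; on the % scale 0 is the no-effect control and ±100 the full control effect; nearly all actives have a fitted effect of over 25% in size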)
Outline: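 BG1-Luc-4E2 cells (endogenous full-length ER-alpha, 4xERE luciferase) hormone-starved 5 days in charcoal-stripped FBS, plated 4,000/well for 24 h, then compound plus 17beta-estradiol for 21.5 h at 37 C; ONE-Glo luminescence read.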

[14] = target: Peroxisome proliferator-activated receptor gamma (Homo sapiens) (UniProt P37231); assay: qHTS assay to identify small molecule agonists of the peroxisome proliferator-activated receptor gamma (PPARg) signaling pathway (AID 743094; active means well fitted activation curve with a large enough effect in the signal ratio in the repeat runs, not every such curve was filed as active; inconclusive means weak or mixed curves, or effect the other way; inactive means no such curve, though single readings can be large or run the other way; the % refers to the signal ratio; further: on the % scale 0 is the no-effect control and ±100 the full control effect)
Chain of Peroxisome proliferator-activated receptor gamma (Homo sapiens) (P37231 whole entry, looked up): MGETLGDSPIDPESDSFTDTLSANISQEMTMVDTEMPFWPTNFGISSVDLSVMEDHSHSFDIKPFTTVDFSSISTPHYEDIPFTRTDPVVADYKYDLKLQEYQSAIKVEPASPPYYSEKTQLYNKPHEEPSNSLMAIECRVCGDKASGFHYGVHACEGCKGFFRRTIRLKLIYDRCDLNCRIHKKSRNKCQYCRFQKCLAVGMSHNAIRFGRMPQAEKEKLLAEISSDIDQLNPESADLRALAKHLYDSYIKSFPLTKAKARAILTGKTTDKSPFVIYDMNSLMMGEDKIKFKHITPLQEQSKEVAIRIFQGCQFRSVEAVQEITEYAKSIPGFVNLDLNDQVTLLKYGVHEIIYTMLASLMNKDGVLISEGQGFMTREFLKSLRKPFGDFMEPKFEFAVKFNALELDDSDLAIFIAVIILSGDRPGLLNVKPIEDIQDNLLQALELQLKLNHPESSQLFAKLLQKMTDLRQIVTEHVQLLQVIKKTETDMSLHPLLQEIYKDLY
Outline: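 Agonist activity was taken from a beta-lactamase reporter (FRET substrate, 1 h at room temperature) in HEK293H cells carrying a PPARg UAS-bla construct. Compounds in DMSO were incubated 17 h at 37C after a 5 h cell pre-incubation.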

[15] = qHTS assay to identify small molecule antagonists of the estrogen receptor alpha (ER-alpha) signaling pathway using the BG1 cell line - cell viability counter screen (AID 743081);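 further: compound given together with 17beta-estradiol as the ER stimulus; nearly all actives have a fitted effect of over 45% in size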; further: potency means the concentration at half of the fitted maximal effect
[16] = target: Estrogen receptor (Homo sapiens) (UniProt P03372); assay: qHTS assay to identify small molecule antagonists of the estrogen receptor alpha (ER-alpha) signaling pathway (AID 743069; active means well fitted curve in the direction sought with a large enough effect in the signal ratio in the repeat runs, not every such curve was filed as active; inconclusive means weak or mixed curves, or effect the other way; inactive means no such curve, though single readings can be large or run the other way; the % refers to the signal ratio; further: on the % scale 0 is the no-effect control and ±100 the full control effect)
Outline: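 Beta-lactamase FRET fluorescence is read after 2 hr at room temperature with LiveBLAzer B/G substrate. Before that, ER-alpha-bla HEK293 cells sit 4 hr after plating, then receive compound plus 17beta-estradiol and incubate 18 hr at 37C.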

[17] = target: Peroxisome proliferator-activated receptor gamma (Homo sapiens) (UniProt P37231); assay: qHTS assay to identify small molecule antagonists of the peroxisome proliferator-activated receptor gamma (PPARg) signaling pathway (AID 743191; calls by dose curve; further: nearly all actives have a fitted effect of over 30% in size; further: potency means the concentration at half of the fitted maximal effect)
Outline: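 GeneBLAzer PPARg UAS-bla HEK293H cells, 5 h post-plating, exposed to compounds 17 h at 37C. LiveBLAzer B/G FRET substrate added for 1 h at room temperature; beta-lactamase reporter read by fluorescence intensity.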

[18] = qHTS assay for small molecule activators of the heat shock response signaling pathway (AID 743210; active means well fitted activation curve with a large enough effect in the signal ratio in the repeat runs, with a control signal flat, not every such curve was filed as active; inconclusive means weak or mixed curves; the % refers to the signal ratio;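 further: HeLa cells with beta-lactamase reporter driven by heat shock elements; on the % scale 0 is the no-effect control and ±100 the full control effect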)
Outline: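 Beta-lactamase reporter read-out: FRET substrate fluorescence after 2.5 h at RT, following 5 h compound treatment at 37 C of HeLa cells carrying HSE-driven bla reporter; quantitative HTS format.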

Oc1cc2ccccc2c2ccccc12
active: Potency [1] 10.9 µM | Potency [2] 11 µM | Potency [3] 24.5 µM [fluorescent] | Potency (Aromatase (Homo sapiens)) 6.86 µM | Potency [4] 8.63 µM | Potency [5] 8.63 µM | Potency [6] 24.3 µM | Potency [7] 3.89 µM | Potency [8] 9.69 µM | Potency [9] 9.77 µM

Nc1c2ccccc2nc2ccccc12
active: Potency [11] 11.9 µM and 677 nM | Potency (Aromatase (Homo sapiens)) 18.8 µM and 6.03 µM | Potency [5] 11.9 µM and 13.5 µM | Potency [12] 4.22 µM | Potency [8] 24 µM
inactive: Potency [10] | Potency [2]

CCOC(=O)c1nc(C(Cl)(Cl)Cl)n(-c2ccc(Cl)cc2Cl)n1
active: Potency [1] 68.6 µM | Potency (Aromatase (Homo sapiens)) 61.1 µM | Potency [6] 61.1 µM | Potency [8] 24.3 µM
inactive: Potency [2] | Potency [3] | Potency [13] | Potency [5] | Potency [14]

CSc1ccc(/C=C2/C(C)=C(CC(=O)O)c3cc(F)ccc32)cc1
inactive: Potency [10] | Potency [3] | activation ([11]; at 70.3 µM (top of the series)) -0.897% | Potency [15] | Potency (Aromatase (Homo sapiens)) | Potency [4] | Potency [9]
active: Potency [5] 9.44 µM

O=Cc1cc(O)ccc1Br
inactive: Potency [10] | Potency [16] | Potency [2] | Potency [3] | Potency [15] | Potency (Aromatase (Homo sapiens)) | Potency [4] | Potency [5] | Potency [6] | Potency [14]
active: Potency [11] 31.1 µM

CN(C)c1ccc(SC#N)cc1
inactive: Potency [10] | Potency [2] | Potency [3] | Potency [13] | Potency [15] | Potency (Aromatase (Homo sapiens)) | Potency [4] | Potency [5] | Potency [6] | Potency [14] | Potency [8] | Potency [9]
active: Potency [11] 61.1 µM

O=C(Oc1ccccc1)c1ccccc1C(=O)Oc1ccccc1
inactive: Potency [10] | Potency [2] | Potency [3] | activation ([11]; at 70.3 µM (top of the series)) -7.29% | Potency [15] | Potency [7] | Potency [8] | Potency [9]

CC(C)(C)C(=O)OCOC(=O)[C@@H]1N2C(=O)[C@@H](NC(=O)[C@H](N)c3ccccc3)[C@H]2SC1(C)C
inactive: Potency [10] | Potency [16] | Potency [2] | Potency [3] | activation ([11]; at 32.5 µM (top of the series)) 0.598% | Potency [13] | Potency [15] | Potency (Aromatase (Homo sapiens)) | Potency [4] | Potency [5] | Potency [7] | Potency [9]

CNc1ccc(O)cc1
inactive: Potency [10]
active: Potency (Aromatase (Homo sapiens)) 15.3 µM | Potency [4] 19.3 µM | Potency [5] 61 µM | Potency [7] 43.6 µM

CC[C@H]1O[C@]2(CC[C@@H]1C)C[C@@H]1C[C@@H](C/C=C(\C)C[C@@H](C)/C=C/C=C3\CO[C@@H]4[C@H](O)C(C)=C[C@@H](C(=O)O1)[C@]34O)O2
active: Potency [1] 5.4 µM | Potency [2] 43.3 µM | Potency [15] 60.6 µM | Potency (Aromatase (Homo sapiens)) 30.4 µM | Potency [4] 27.1 µM | Potency [7] 19.3 µM | Potency [8] 21.5 µM | Potency [9] 6.85 µM
inactive: Potency [5]

CCCCCCCCCCCCc1ccc(O)cc1
active: Potency [1] 13.7 µM | Potency [2] 49 µM | Potency [3] 3.09 µM [inconclusive] | Potency [11] 0.969 µM | Potency (Aromatase (Homo sapiens)) 48.6 µM | Potency [4] 61.1 µM | Potency [8] 54.5 µM | Potency [9] 24.5 µM
inactive: Potency [5] | Potency [6]

Cc1cc(CCN2CCN(c3nsc4ccccc34)CC2)cc2c1NC(=O)CC2(C)C
active: Potency [1] 27.3 µM | Potency [2] 27.5 µM | Potency [15] 54.5 µM | Potency (Aromatase (Homo sapiens)) 24.3 µM | Potency [4] 24.3 µM | Potency [6] 27.3 µM | Potency [7] 19.5 µM
inactive: Potency [3] | Potency [5]

CC(C)C(C)(C)C(C)(C)C(C)(C)S
inactive: Potency [10] | Potency [16] | Potency [3] | activation ([11]; at 70.3 µM (top of the series)) 4.61% | Potency [15] | Potency [9]

CCN(C(=O)c1cc(C)cc(OC[C@H](C)Nc2ccncc2)c1)C(C)C
inactive: Potency [10] | Potency [2] | Potency [15] | Potency (Aromatase (Homo sapiens)) | Potency [4] | Potency [5] | Potency [7] | Potency [8] | Potency [9]

CCC(Cl)C(Cl)C(Cl)CC(Cl)C(Cl)C(C)Cl (stereo unspecified)
inactive: Potency [10] | Potency [2] | Potency [15] | Potency (Aromatase (Homo sapiens)) | Potency [4] | Potency [5] | Potency [14] | Potency [17] | Potency [8] | Potency [9]

Oc1ccc2cc(SSc3ccc4cc(O)ccc4c3)ccc2c1
active: Potency [4] 54.5 µM | Potency [17] 13.8 µM
inactive: Potency [10] | Potency [2] | Potency [15] | Potency [5] | Potency [6] | Potency [14] | Potency [9]

CCOc1ccc2nc3cc(N)ccc3c(N)c2c1
active: Potency [5] 11.9 µM
inactive: Potency [10] | Potency [16] | Potency [2] | activation ([11]; at 70.3 µM (top of the series)) -22.3%

Cc1cccc(CN2CCN(C(c3ccccc3)c3ccc(Cl)cc3)CC2)c1 (stereo unspecified)
inactive: Potency [16] | Potency [2] | Potency [3] | activation ([11]; at 32.5 µM (top of the series)) -3.05% | Potency [15] | Potency (Aromatase (Homo sapiens)) | Potency [4] | Potency [5] | Potency [6] | Potency [14] | Potency [7] | Potency [8] | Potency [9] | Potency [18]

OCCCCCCCCCCCCBr
inactive: Potency [10] | Potency [2] | Potency [15] | Potency (Aromatase (Homo sapiens)) | Potency [4] | Potency [5] | Potency [14] | Potency [8] | Potency [9]

CCN(CCC#N)c1ccc(N=Nc2c(Cl)cc([N+](=O)[O-])cc2Cl)cc1
active: Potency [15] 27.3 µM | Potency [4] 24.3 µM
inactive: Potency [10] | Potency [16] | Potency [2] | Potency [3] | activation ([11]; at 70.3 µM (top of the series)) -0.554% | Potency (Aromatase (Homo sapiens)) | Potency [5] | Potency [14] | Potency [7] | Potency [8] | Potency [9]

Source: PubChem BioAssay (Tox21)
